Laboratory results from PubChem BioAssay AID686979 (National Center for Advancing Translational Sciences (NCATS), 2013).
About 50,000 (12%) of roughly 420,000 compounds were called active. Roughly 26% stayed inconclusive and do not appear here. For the sample, actives were picked, then their nearest neighbours and some compounds at random. Unmarked numbers belong to inactive results. Calls come from the whole dose curve; as a rule, active = well fitted inhibition curve with a large enough effect; inconclusive = small, poorly fitted or top-dose-only effect; inactive = flat fitted curve, though single readings scatter.

Assay: qHTS for Inhibitors of human tyrosyl-DNA phosphodiesterase 1 (TDP1): qHTS in cells in presence of CPT; note: nearly all actives have a fitted effect of over 55% in size
Conditions: chicken DT40 Tdp1-/-;hTDP1 cells + 20 nM CPT, ATP luminescence, 48 h; series mostly up to 46.2 µM; activity change, negative = growth inhibition: at the top concentration
Description: Human tyrosyl-DNA phosphodiesterase 1 (TDP1) is a novel repair gene, and we propose to use it as a new target for anticancer drug development. TDP1 is not an essential protein, but under treatment with topoisomerase I poison (camptothecin: CPT), TDP1 works as a critical factor for cell survival. To directly identify novel TDP1 inhibitors active in a cellular environment, we have knocked-out the Tdp1 gene in chicken DT40 cells (Tdp1-/-) and generated a complemented counterpart cells that contains a stable transfection of the human TDP1 gene (Tdp1-/-;hTDP1 cells). For the primary screen, Tdp1-/-;hTDP1 cells will be exposed to small molecules in the presence or absence of CPT, and their growth kinetics will be evaluated after 48 hours by measuring ATP activity. […] The hit compounds will then be evaluated in the presence or absence of CPT using Tdp1-/- cells. […] In tertiary assays, biochemical gel-based assays will be used to assess whether the hit compounds specifically target TDP1. To this end, we have screened this cell line against the MLSMR in two primary screens. In one screen we add CPT and in the other we screen in the absence of CPT; this AID represents the screen where CPT was present. NIH Chemical Genomics Center [NCGC] NIH Molecular Libraries Probe Centers Network [MLPCN] MLPCN Grant: MH095538 Assay Submitter (PI): Yves Pommier, NCI
DT40-hTDP1 cells with 20 nM Camptothecin (add 20 microL of 1 mM CPT stock in 1 L of cell culture medium) were dispensed at 400 cells/5microL/well in tissue culture treated 1536-well white wall/solid bottom assay plates (Greiner Bio-One North America, NC, U.S.A.) using a Multidrop Combi 8 channel dispenser (Thermo Fisher, Waltham, MA, USA). 23 nL compounds and controls were transferred using the pin tool (Kalypsys, San Diego, CA, USA) to the assay plates. The assay plates were then incubated at 37 masculineC for a minimum 48 hr. Three microL of Cell Titer Glo solution was added to the plates and incubated at RT in dark for 30 min. Luminescence was read using ViewLux (Perkin Elmer) with 1 sec exposure slow speed, high gain and 2x binning.
% is set by controls: 0 for no effect and ±100 for the full control effect; potency is the fitted concentration of half-maximal effect.

Structure (SMILES)	Potency	activity change, negative = growth inhibition
O=S(=O)(c1ccccc1)c1nc(-c2ccccc2F)oc1NCc1cccnc1	–	-2.08%
COc1ccc(Cc2nc3ccc(C(=O)N4CCC(N(C)C)C4)cc3o2)cc1 (stereo unspecified)	–	11.1%
O=C(/C=C/c1ccccc1)c1ccccc1O	10.3 µM (active)	–
Cc1ccccc1Nc1nc(N)nc(CSc2nnc3ccccn23)n1	–	0.37%
CC(Sc1nncs1)C(=O)NCc1ccc2c(c1)OCO2 (stereo unspecified)	–	4.18%
CC1(C)NC(=O)N(CC(=O)Nc2ccc(-c3ccccc3)cc2)C1=O	–	-0.421%
Cc1ccc(NS(=O)(=O)c2cccs2)cc1S(=O)(=O)N1CCCCCC1	–	-19.3%
CC(CNc1ccc([N+](=O)[O-])c2cccnc12)Nc1c([N+](=O)[O-])cc(C(F)(F)F)cc1[N+](=O)[O-] (stereo unspecified)	–	-5.74%
O=C(CCCOc1ccc(Cl)cc1Cl)NNC(=O)C1CCC1	–	-2.64%
Cc1ccccc1OCC(=O)NNC(=O)c1cc(S(=O)(=O)N(C)C)ccc1N1CCCC1	–	-16.2%
CN1CCN(c2ccncc2S(=O)(=O)N2CCCC2)CC1	–	9.33%
C=CCn1c(=N)n(CC(O)COc2ccc(OC)cc2)c2ccccc21 (stereo unspecified)	16.4 µM (active)	–
Cc1cc(OCCCC(=O)NCCN2C(=O)S/C(=C\c3cccnc3)C2=O)ccc1Cl	8.2 µM (active)	–
COc1ccc(C(=O)N/N=c2\oc3ccccc3cc2C(N)=O)cc1	–	-8.26%
CC(C)C(=O)Nc1ccc2c(c1)oc1ccccc12	–	-28.2%
CC(=O)Nc1ccc(NC(=O)CS(=O)(=O)c2cn(CC(=O)N3CCCCC3)c3ccccc23)cc1	–	-10.5%
O=C(NCCC1CCCCN1S(=O)(=O)c1ccc(Cl)cc1)C(=O)NCc1ccco1 (stereo unspecified)	16.4 µM (active)	–
CC1CC(C)CN(CCCNC(=O)c2csc3c2CCCCC3)C1 (stereo unspecified)	–	-30%
O=C(O)CN(Cc1ccco1)S(=O)(=O)c1ccc(F)cc1	–	2.84%
Cc1cc(C)nc(SCC(=O)N(C)C)n1	–	0.938%
S=c1[nH]nc(-c2cccs2)n1/N=C/c1cccs1	–	2.49%
COc1cc(/C=C/c2ccc(/C=C/c3cc(OC)c(OC)c(OC)c3)cc2)cc(OC)c1OC	–	-24.1%

Structure (SMILES)	Potency	activity change, negative = growth inhibition
CC(C)CC1(C(=O)NCc2ccccn2)C=CCN1C(=O)c1ccccc1 (stereo unspecified)	–	3.78%
N#Cc1ccc(CN2CCCC3(CCN(C(=O)c4ccco4)CC3)C2)cc1	–	-0.202%
C=CCN1CCN(C(=O)CCCc2ccccc2)CC1	–	-10.7%
Cc1ccc(-c2noc(CSc3nnc(-c4ccc(Cl)cc4)n3C)n2)cc1	18.4 µM (active)	–
Cc1cccc(-c2noc(-c3ccc(F)cc3)n2)c1	–	11%
CC(C(=O)c1ccc(-c2ccccc2)cc1)[n+]1cccc(Br)c1 (stereo unspecified)	–	-16.3%
COc1ccc(CCNC(=O)COC(=O)C2CC2C)cc1 (stereo unspecified)	–	-15.7%
CCOc1ccc(N2CC(C(=O)NCCN3C(=O)S/C(=C\c4cccnc4)C3=O)CC2=O)cc1 (stereo unspecified)	–	-15%
Cn1c(=O)n(Cc2ccco2)c(=N)c2c3c(sc21)CCCC3	inactive	–
COc1cccc(N2C(=O)CN(Cc3ccccc3)C2=S)c1	–	-10.6%
O=C(CN1CCN(Cc2ccccc2)CC1)Nc1ccc(F)c(F)c1	–	-6.89%
CCC1(C2CCN(Cc3cccnc3)CC2)NC(=O)N(CC2COc3ccccc3O2)C1=O (stereo unspecified)	–	-5.78% [at 9.04 µM]
c1ccc(-c2ccc3c(c2)NC(C2Nc4cc(-c5ccccc5)ccc4O2)O3)cc1 (stereo unspecified)	–	-2.09%
O=C(C1=C(O)C(=O)N(Cc2ccccc2)C1c1ccco1)c1ccco1 (stereo unspecified)	–	-1.15%
C=CCn1nc(-c2ccccc2)c2c(C)onc2c1=O	–	8.61%
CCOC(=O)c1c(NC(=O)c2ccc(Br)o2)sc2c1CCCC2	–	-18.8%
FC(F)(F)c1nnc2c3ccccc3c(Cl)nn12	5.17 µM (active)	–
O=C(Nc1cccc(NC(=O)c2cccc(F)c2)c1)c1ccccc1	–	-13.4%
COc1ccc(S(=O)(=O)N(CC(=O)NCc2ccco2)c2ccc(F)cc2)cc1	–	-11%
Cc1cccc(N2CCN(c3c(CN4CCCC4)c(=O)oc4ccccc34)CC2)c1C	–	-24.3%
O=C1Oc2ccccc2C(=O)/C1=C/c1ccccc1O	5.8 µM (active)	–
Cc1cccc(C(=O)Nc2ccc(S(=O)(=O)N3CCCCC3c3cccnc3)cc2)c1 (stereo unspecified)	23.1 µM (active)	–

Structure (SMILES)	Potency	activity change, negative = growth inhibition
COc1ccccc1N1CCN(C(=O)c2ccc(NC3=NC4CS(=O)(=O)CC4S3)cc2)CC1 (stereo unspecified)	–	-12.7%
COc1ccccc1NC(=O)c1cc(Cl)nc2ccccc12	–	6.57%
Cc1cccc(NC(=O)COC(=O)CCc2ccccc2)c1C	–	-6.21%
CCOC(=O)c1oc2c(CN3CCN(C)CC3)c(O)ccc2c(=O)c1-c1ccc(Br)cc1	–	-8.28%
CCC(C)c1ccccc1N1CC(C(=O)N2CCN(S(=O)(=O)c3ccc(F)cc3)CC2)CC1=O (stereo unspecified)	–	-14.4%
CC(C)c1c(C(=O)N/N=C/c2ccc(-c3ccccc3)cc2)nnn1-c1nonc1N	–	4.68%
O=C1C(Cl)=C(Oc2ccccc2)C(=O)c2ccccc21	0.326 µM (active)	–
O=C(c1cc2ccccc2o1)N1CCN(S(=O)(=O)c2ccc(Cl)s2)CC1	18.4 µM (active)	–
Cc1cccc([C@@H]2[C@@H]3C(=O)N(C)C(=O)[C@@H]3[C@@H]3C(=O)Nc4ccccc4C(=O)N23)c1	–	0.49%
COC(=O)C(C)Sc1nc2c(c(=O)n(C)c(=O)n2C)n1Cc1cccc(C)c1 (stereo unspecified)	–	-18.2%
C#CCOCCOCCOCCNc1nc(N2CCN(C(=O)[C@H](CCC(=O)O)n3cc(CN)nn3)CC2)nc(N2CCN(C(=O)[C@H](CCC(=O)O)n3cc(CN)nn3)CC2)n1	–	33%
CC(C)OCCCNC(=O)c1ccc(C2SCC(=O)N2Cc2ccco2)cc1 (stereo unspecified)	–	-1.03%
CCN(CC)CCNC(=O)CCCCCn1c(=O)[nH]c2cc(C(=O)OC)ccc2c1=O	–	-21.7%
CC1=C(C)CC2C(=O)N(c3cccc4ccccc34)C(=O)C2C1 (stereo unspecified)	18.4 µM (active)	–
NS(=O)(=O)c1ccc(NC(=O)COC(=O)c2ccc(Cl)nc2)cc1	–	-8.23%
COc1ccc(-c2cc(C(=O)NC(C(=O)O)C(C)C)c(C)o2)cc1OC (stereo unspecified)	–	6.13%
Cc1ccc(-n2c(C)cc(C(=O)CN3C(=O)C(=O)N(C4CCCC4)C3=O)c2C)cc1	20.6 µM (active)	–
Cc1ccc(S(=O)(=O)NCC(=O)N2CCN(c3ccccn3)CC2)cc1	–	-5.89%
Cc1nnc(N/N=C/c2cccs2)[nH]c1=O	–	-11.4%
Cc1ccc(-c2nc(=N)sn2Cc2ccccc2)cc1	4.47 µM (active)	–
Cc1cccc(N(CC(=O)Nc2ccc(-c3nc4ccc(C)cc4s3)cc2)S(C)(=O)=O)c1	13 µM (active)	–
Oc1ccc(Br)cc1C=Nc1ccc2[nH]ncc2c1	–	-6.55%

Structure (SMILES)	Potency	activity change, negative = growth inhibition
C=CCOc1nc2c(c(=O)n(C)c(=O)n2C)n1Cc1ccc(Cl)cc1Cl	18.4 µM (active)	–
Cc1c(NC(=O)c2cc(-c3ccc(Br)cc3)on2)c(=O)n(-c2ccccc2)n1C	–	0.485%
CCOc1cccc(/C=N/NC(=S)NCCN2CCOCC2)c1O	4.11 µM (active)	–
COc1ccc(NC(=O)CCCNC(=O)Cn2cnc3sc4c(c3c2=O)CCCC4)cc1OC	–	3.14%
O=C(NC(c1ccccc1)c1ccccc1)N1CCN(CCO)CC1	–	0.157%
Cc1ccc(-c2cccc([C@H]3[C@@H]4C=CC[C@@H](C)[C@@H]4C(=O)N3Cc3ccccc3)c2)cc1	14.6 µM (active)	–
COc1ccc(C(=O)Nc2cccc(NC(=O)c3ccc(OC)cc3OC)n2)c(OC)c1	20.6 µM (active)	–
COc1ccc(NC(=O)c2cnc(Nc3ccc(C)c(Cl)c3)c3ccccc23)cc1OC	–	-3.58%
CC1(C(=O)O)CCN1C(=O)/C=C/c1ccccc1 (stereo unspecified)	–	-1.88%
Cc1ccc(S(=O)(=O)NN=C2CC(C)(C)CC(=O)C2(C)C)cc1	–	13.2%
Cc1nc2cc(NCc3cccs3)ccc2n1C	–	-4.67%
CCCCCc1c(Cc2ccccc2)ncn1CCc1ccccc1OC	2.59 µM (active)	–
O=C(O)Cc1ccc(NCc2ccccc2Cl)cc1	–	-0.43%
CN(CCOc1ccccc1)C(=O)c1cc(-c2ccco2)nc2ccccc12	18.4 µM (active)	–
CC[C@@]1(C(=O)OC)N[C@H](CN(C)C(C)=O)[C@@H]2C(=O)N(C)C(=O)[C@@H]21	–	-0.511%
Cc1cc(/C=C2/SC(=O)N(CC(=O)N3CCCC3)C2=O)c(C)n1C	–	10.4%
Nc1nc2c(ncn2[C@@H]2O[C@H](CNS(=O)(=O)N3CCc4ccccc4C3)[C@@H](O)[C@H]2O)c(=O)[nH]1	–	10.7%
CC1(C)Cc2ccccc2-c2c[nH]c(=O)n21	–	-4.36%
CC(C)(C)Nc1c(N)c(=O)oc2ccccc12	–	-22.7%
COCCNC(=O)c1cc(-c2cccc(Cl)c2)on1	–	4.91%
CSc1ccccc1C(=O)OCC(=O)N1CCN(C(C)=O)CC1	–	-0.484%
COCc1cc(=O)n2[nH]c(C)c(-c3ccccc3)c2n1	–	-2.85%

Structure (SMILES)	Potency	activity change, negative = growth inhibition
NS(=O)(=O)c1ccc(CCNC(=O)COC(=O)COc2cccc(C(F)(F)F)c2)cc1	–	4.49%
Nn1c(SCc2ccccc2)nnc1C1CCCCC1	–	13.1%
COC(=O)C(Cc1c[nH]c2ccccc12)NC(=O)CCNC(=O)c1ccco1 (stereo unspecified)	–	7.7%
Nc1scc[n+]1Cc1cccc2cccnc12	–	4.35%
CC(=O)Nc1ccc(NC(=O)CSc2nnc(C3CC3)n2-c2ccccc2)cc1	–	-16.4%
COc1ccc(-c2nc3n(c(=O)c2C#N)CCS3)c(OC)c1	–	1.35%
Cc1cc(C)cc(NC(=O)CCCc2nc(-c3ccccc3Cl)no2)c1	–	-7.11%
COc1cc(OC)cc(-c2sc3ccc(OC)cc3c2-c2ccc3cc[nH]c3c2)c1	–	2.8%
COc1ccc(C(=O)NCCSc2ccccc2C)cc1	–	-12.7%
CCC(C)N1C(=O)S/C(=C/c2ccc(Sc3nc4ccccc4[nH]3)o2)C1=O (stereo unspecified)	14.6 µM (active)	–
COc1ccc(NC(=O)CN(C)C(=O)c2cccc(S(=O)(=O)N3CCN(c4ccccc4)CC3)c2)cc1	18.4 µM (active)	–
CSc1ccccc1OCc1cc(C(=O)N2C[C@H]3CC[C@H]2C3)no1	–	-14.9%
Brc1ccc(/C=N/N2CCN(C3c4ccccc4-c4ccccc43)CC2)s1	–	-7.72%
Cc1csc(-c2coc3cc(O[C@@H]4O[C@H](CO)[C@@H](O)[C@@H](O)[C@H]4O)ccc3c2=O)n1	–	8.48% [at 9.04 µM]
COc1ccc(/C=N/n2nnnc2N)cc1OC	–	18.6%
CC1=C(C(=O)Nc2ccccc2)C(c2ccc(C)cc2)n2nc(SCc3ccccc3C)nc2N1 (stereo unspecified)	–	3.41%
CCC(=O)N(Cc1cc2cc(OC)ccc2[nH]c1=O)c1ccccc1C	–	-12.5%
N/C(=N\OC(=O)/C=C/c1ccccc1)c1ccc(Br)cc1	–	9.3%
